Test results: PubChem BioAssay
“And” between values parts separate entries of the source, which are not always exact repeats. Equal entries are not always repeated.

Key:
[1] = test system: Botulinum neurotoxin type F light chain protease (Clostridium botulinum); test: Clostridium botulinum type F light chain protease inhibitors, microsphere substrate cleavage, validation (AID 588459); settings: multiplex microsphere protease substrate cleavage assay, flow cytometry; at 10 µM; hits give high values
[2] = biological target: Botulinum neurotoxin type A (Clostridium botulinum) (UniProt P0DPI0); test: BoNT/A light chain protease inhibitors, biochemical, multiplex microsphere flow cytometry, validation set (AID 588460); settings: at 10 µM, hits give high values
Sequence of Botulinum neurotoxin type A (Clostridium botulinum) (P0DPI0 whole entry, looked up): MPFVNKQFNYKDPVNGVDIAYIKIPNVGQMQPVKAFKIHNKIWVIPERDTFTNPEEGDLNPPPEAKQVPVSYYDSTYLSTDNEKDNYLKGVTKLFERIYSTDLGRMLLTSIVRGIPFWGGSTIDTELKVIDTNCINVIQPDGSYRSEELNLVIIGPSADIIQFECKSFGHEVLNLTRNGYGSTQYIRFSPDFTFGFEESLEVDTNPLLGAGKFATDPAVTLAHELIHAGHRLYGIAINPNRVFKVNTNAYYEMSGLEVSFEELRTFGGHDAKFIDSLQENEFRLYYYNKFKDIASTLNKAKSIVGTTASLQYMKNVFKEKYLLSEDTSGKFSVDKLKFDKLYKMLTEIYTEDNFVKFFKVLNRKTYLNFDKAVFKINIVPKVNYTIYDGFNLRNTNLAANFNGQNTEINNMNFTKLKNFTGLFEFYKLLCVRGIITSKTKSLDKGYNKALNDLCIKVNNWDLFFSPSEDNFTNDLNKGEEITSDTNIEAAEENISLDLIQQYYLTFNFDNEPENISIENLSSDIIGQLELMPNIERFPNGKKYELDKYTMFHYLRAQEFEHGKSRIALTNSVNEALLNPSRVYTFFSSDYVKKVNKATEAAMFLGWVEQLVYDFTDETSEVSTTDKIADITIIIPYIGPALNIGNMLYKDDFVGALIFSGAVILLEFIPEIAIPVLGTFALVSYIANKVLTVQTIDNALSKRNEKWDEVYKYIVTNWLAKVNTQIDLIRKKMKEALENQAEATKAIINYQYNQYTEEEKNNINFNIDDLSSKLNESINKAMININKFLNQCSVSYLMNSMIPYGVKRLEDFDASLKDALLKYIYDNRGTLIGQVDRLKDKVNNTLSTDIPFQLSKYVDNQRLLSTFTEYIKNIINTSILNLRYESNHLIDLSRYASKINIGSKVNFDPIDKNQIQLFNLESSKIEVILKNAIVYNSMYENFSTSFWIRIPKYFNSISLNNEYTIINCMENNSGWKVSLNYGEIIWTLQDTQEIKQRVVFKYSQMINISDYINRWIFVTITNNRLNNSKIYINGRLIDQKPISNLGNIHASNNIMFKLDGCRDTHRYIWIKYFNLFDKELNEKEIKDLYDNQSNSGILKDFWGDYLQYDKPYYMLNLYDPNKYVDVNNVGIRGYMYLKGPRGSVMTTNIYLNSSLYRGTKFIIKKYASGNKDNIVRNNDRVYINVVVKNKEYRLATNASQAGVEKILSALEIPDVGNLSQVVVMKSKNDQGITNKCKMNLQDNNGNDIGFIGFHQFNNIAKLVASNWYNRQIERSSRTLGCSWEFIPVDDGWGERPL

[3] = biological target: Lethal factor (Bacillus anthracis) (UniProt P15917); test: Bacillus anthracis lethal factor inhibition, microsphere flow cytometry protease assay, validation at 10 µM (AID 588461); settings: multiplex microsphere protease cleavage assay, hits give high values
Sequence of Lethal factor (Bacillus anthracis) (P15917 whole entry, looked up): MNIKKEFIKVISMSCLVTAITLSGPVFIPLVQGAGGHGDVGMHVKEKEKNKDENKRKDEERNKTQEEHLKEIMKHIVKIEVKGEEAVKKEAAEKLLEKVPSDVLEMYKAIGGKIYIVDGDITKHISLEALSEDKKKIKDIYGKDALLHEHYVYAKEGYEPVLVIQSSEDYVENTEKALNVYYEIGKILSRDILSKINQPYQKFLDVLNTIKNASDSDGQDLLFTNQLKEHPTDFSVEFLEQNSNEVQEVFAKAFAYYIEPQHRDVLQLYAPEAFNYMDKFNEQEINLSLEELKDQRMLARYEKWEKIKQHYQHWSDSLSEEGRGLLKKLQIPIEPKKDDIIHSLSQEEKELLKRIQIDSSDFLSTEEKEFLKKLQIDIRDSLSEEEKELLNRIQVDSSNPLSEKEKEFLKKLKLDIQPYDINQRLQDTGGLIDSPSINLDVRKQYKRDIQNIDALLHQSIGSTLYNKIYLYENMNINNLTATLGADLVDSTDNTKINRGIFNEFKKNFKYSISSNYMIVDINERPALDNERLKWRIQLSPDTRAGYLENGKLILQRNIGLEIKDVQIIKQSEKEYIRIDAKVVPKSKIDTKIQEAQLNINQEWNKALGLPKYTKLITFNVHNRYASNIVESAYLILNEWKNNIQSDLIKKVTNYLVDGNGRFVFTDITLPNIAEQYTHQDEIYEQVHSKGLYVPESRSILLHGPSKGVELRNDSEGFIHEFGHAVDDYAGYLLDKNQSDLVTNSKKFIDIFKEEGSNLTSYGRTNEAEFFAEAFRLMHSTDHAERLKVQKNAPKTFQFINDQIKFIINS

Measured: inhibition

COc1cccc(OCc2nnc(-c3cccs3)o2)c1
inactive: [1] 1.2% | [2] -0.7% | [3] 1.3%

O=Cc1ccc(OC(=O)c2cccnc2)cc1
inactive: [1] 0.2% | [2] -0.7% | [3] -3.8%

CCCNC(C)C(=O)Nc1ccccc1C (centres undefined)
inactive: [1] 0.2% | [2] 0.2% | [3] -4.8%

COc1cc(C(=O)OCCCN(C)C)cc(OC)c1OC
inactive: [1] -0.2% | [2] -0.5% | [3] 1.8%

C[n+]1ccccc1/C=N/O
inactive: [1] 2.2% and 2.6% | [2] 0.3% and 1.2% | [3] -1.8% and -6.4%

CC1=CC(=O)c2ccccc2C1=O
inactive: [1] -2.1% | [2] -0.1% | [3] 6.7%

Cc1cn([C@H]2C[C@H](N=[N+]=[N-])[C@@H](CO)O2)c(=O)[nH]c1=O
inactive: [1] 2.4% | [2] 0.2% | [3] -2.8%

O=C(NO)c1ccccc1O
inactive: [1] 3.3% | [2] 2% | [3] -4%

Cc1ccc(Cl)c(OCCCN(C)Cc2ccccc2)c1
inactive: [1] 2.8% | [2] 0.1% | [3] -7.8%

COCCOC(=O)C1=C(C)NC(C)=C(C(=O)OC(C)C)C1c1cccc([N+](=O)[O-])c1 (centres undefined)
inactive: [1] -2.2% | [2] -0.7% | [3] -4.8%

COc1ccc2oc(=O)c(-c3nc(C)cs3)cc2c1
inactive: [1] 2.9% | [2] 1.9% | [3] -0.1%

COc1cccc(C2CCCN2Cc2nc(CCC(C)C)no2)c1 (centres undefined)
inactive: [1] -2.5% | [2] -0.8% | [3] -7.6%

COc1ccc2[nH]c(=O)c(CNC3CCCCC3)cc2c1
inactive: [1] -1.7% | [2] 0.9% | [3] -0.1%

CC(C)Oc1ccc(C(CC(=O)O)c2ccc(F)cc2)cc1 (centres undefined)
inactive: [1] 5.2% | [2] 2% | [3] 0.9%

CN(C)CCOc1ccccc1Cc1ccccc1
inactive: [1] 19.8% | [2] 1.6% | [3] 3.4%

COc1ccc(-c2c3c(=O)n(C)c(=O)n(C)c3cn2C2CCCCC2)cc1
inactive: [1] 1.1% | [2] -1.9% | [3] -3.1%

Nc1nc(Cl)nc2c1ncn2[C@H]1C[C@H](O)[C@@H](CO)O1
inactive: [1] -8.7% | [2] -2.6% | [3] -19.4%

COC1CCN(Cc2cn(Cc3ccccc3)nc2-c2cc3ccccc3o2)CC1
inactive: [1] 2% | [2] -0.8% | [3] -3.3%

COc1ccc(-c2nc(C)c(C(C)=O)n2O)cc1OC
inactive: [1] -3.6% | [2] -1.6% | [3] -3.9%

CC(=O)O[C@H]1CC[C@H]2[C@@H]3CCc4cc(O)ccc4[C@H]3CC[C@]12C
inactive: [1] -3.4% | [2] -0.9% | [3] -2.4%

CC(=O)Oc1ccc(C(c2ccc(OC(C)=O)cc2)c2ccccn2)cc1
inactive: [1] 1.2% | [2] -0.3% | [3] -2.2%

CCOC(=O)[C@H]1O[C@@H]1C(=O)N[C@@H](CC(C)C)C(=O)NCCC(C)C
inactive: [1] 1.7% | [2] -1.4% | [3] -2.8%

CCC(C(=O)Nc1ccc2c(c1)OCCO2)c1ccccc1 (centres undefined)
inactive: [1] 0.7% | [2] -0.2% | [3] -1.8%

CC(C)Cc1cc(C(=O)N2CCC(N3CCC(C(=O)N4CCCC4)CC3)CC2)n[nH]1
inactive: [1] -0.1% | [2] -2% | [3] -0.4%

CC1=C/C(=N\N=C2\NC(=O)C(CC(=O)Nc3ccccc3F)S2)CC(C)(C)C1 (centres undefined)
inactive: [1] -1.1% | [2] 0.8% | [3] 2.8%

CC1(C)Cc2ccccc2-c2n[nH]c(=S)n21
inactive: [1] -0.3% | [2] 0.5% | [3] 1.7%

CC(C)(CO)CNC(=O)CC1C(=O)NCCN1CC(c1ccccc1)c1ccccc1 (centres undefined)
inactive: [1] 0.8% | [2] -0.4% | [3] 0.3%

Cc1ccc(C(CC(=O)NCc2ccco2)c2ccc(OC(C)C)cc2)cc1 (centres undefined)
inactive: [1] 0.4% | [2] -1.6% | [3] -4%

COc1cc(C2C(C(=O)c3ccc(C)o3)=C(O)C(=O)N2Cc2cccnc2)ccc1O (centres undefined)
inactive: [1] 1.8% | [2] -0.4% | [3] -0.1%

Cc1ccc(CSCC(=O)N2CCCC2)cc1
inactive: [1] 2.8% | [2] -0.3% | [3] 0%

O=C(/C=C/c1c[nH]c2ccccc12)c1cccc2ccccc12
inactive: [1] 5.1% | [2] 2.4% | [3] -6.2%

COC(=O)c1ccc2c(c1)C(=O)/C(=C/c1ccc(O)cc1)O2
inactive: [1] -0.8% | [2] 0.7% | [3] -8.5%

Cc1nc(N[C@@H](Cc2c[nH]c3ccccc23)C(=O)O)c2oc3ccccc3c2n1
inactive: [1] 1.3% | [2] -0.2% | [3] -6.5%

NC(N)=N/N=C/c1ccc(OS(=O)(=O)c2ccccc2)cc1
inactive: [1] -5.1% | [2] -1.5% | [3] -1.4%

COCCCN1C(=O)C(=O)/C(=C(/O)c2ccc3c(c2)CC(C)O3)C1c1cccnc1 (centres undefined)
inactive: [1] -3% | [2] -2.1% | [3] 3.5%

Cc1c(NC(=O)c2cccs2)cccc1[N+](=O)[O-]
inactive: [1] 4.2% | [2] 1.3% | [3] 5.7%

CN/C(=C/[N+](=O)[O-])NCCSCc1ccc(CN(C)C)o1
inactive: [1] 0.1% | [2] 0.1% | [3] -7.4%

CCCc1c(OCCCCc2nn[nH]n2)ccc(C(C)=O)c1O
inactive: [1] -1.3% | [2] -4% | [3] -10.3%

CN1C(C(=O)Nc2ccccn2)=C(O)c2ccccc2S1(=O)=O
inactive: [1] 1.9% | [2] 1.5% | [3] 10%

O=C(Nc1ccccc1)OCC1CCCN2CCCCC12 (centres undefined)
inactive: [1] 0.6% | [2] 0.3% | [3] 2.5%

Cc1cccc(C)c1NS(=O)(=O)c1ccc(NC(=O)c2ccc(Cl)c([N+](=O)[O-])c2)cc1
inactive: [1] 2.3% | [2] -0.2% | [3] 0.9%

CC(=O)NC(Cc1c[nH]c2ccccc12)C(=O)N/N=C/c1ccccc1 (centres undefined)
inactive: [1] -1.4% | [2] -0.1% | [3] -5.7%

COc1ccc(OCC(=O)N2c3ccc(C)cc3C3CN(C)CCC32)cc1 (centres undefined)
inactive: [1] -4.9% | [2] -0.7% | [3] -2.6%

COc1c2ccoc2nc2c(OC)cccc12
inactive: [1] -3.7% | [2] 0.1% | [3] 3%

CC12CCC(C(=O)N3CCCCC3)([C@H](Br)C1=O)C2(C)C (some centres undefined)
inactive: [1] -3.4% | [2] -1.3% | [3] 0.1%

CC(=O)N1CCN(c2ccc(OC[C@H]3CO[C@](Cn4ccnc4)(c4ccc(Cl)cc4Cl)O3)cc2)CC1
inactive: [1] -2.2% | [2] -1.1% | [3] -3.1%

Cc1cc(OC(C(=O)O)c2ccccc2)c2c(C)c(Cc3ccccc3)c(=O)oc2c1 (centres undefined)
inactive: [1] 2% | [2] -0.1% | [3] 1.7%

CC1(C)Oc2ccc(C#N)cc2[C@@H](N2CCCC2=O)[C@@H]1O
inactive: [1] 3% | [2] 0.5% | [3] 5.1%

NS(=O)(=O)c1cc2c(cc1C(F)(F)F)NCNS2(=O)=O
inactive: [1] 0.5% | [2] -0.4% | [3] 5.4%

COc1ccccc1C(O)c1nccn1C (centres undefined)
inactive: [1] 1.9% | [2] -0.7% | [3] 0.4%

C[C@]12CCC(=O)C=C1CC[C@@H]1[C@@H]2C(=O)C[C@@]2(C)[C@H]1CC[C@]2(O)C(=O)CO
inactive: [1] -4.6% | [2] -1.7% | [3] -0.3%

COc1cc(CNCCc2ccccc2F)ccc1OCC(=O)N1CCCCC1
inactive: [1] 5.4% | [2] -0.1% | [3] 1%

Cn1c(=S)n(C)c2ccccc21
inactive: [1] 4% | [2] 0.1% | [3] 2.8%

O=c1c(C(c2ccccc2)c2c(O)sc3ccccc3c2=O)c(O)sc2ccccc12
inactive: [1] -0.8% | [2] 1.7% | [3] 2.4%

Cc1ccc2ncnc(NCCCCCC(=O)O)c2c1
inactive: [1] 1.7% | [2] -1.1% | [3] -4.7%

COc1ccc(C2N3CC4(C)CN2CC(C)(C3)C4)cc1OC (centres undefined)
inactive: [1] -0.3% | [2] -1.6% | [3] -4.9%

CC(C[N+](C)(C)C)OC(N)=O (centres undefined)
inactive: [1] -0.5% | [2] -0.4% | [3] 6.6%

C=CCc1ccc(OCC(O)COc2ccc(CC=C)cc2OC)c(OC)c1
inactive: [1] 5.2% | [2] -0.2% | [3] -6.2%

CC(=O)OCC(=O)[C@@]1(OC(C)=O)[C@@H](C)C[C@H]2[C@@H]3C[C@H](F)C4=CC(=O)C=C[C@]4(C)[C@@]3(F)[C@@H](O)C[C@@]21C
inactive: [1] 1.6% | [2] 0.4% | [3] -0.9%

O=c1cc(Cn2ccnc2)c2cc3c(cc2o1)CCC3
inactive: [1] 1.9% | [2] -1.1% | [3] -3.2%

CCN(CC)CCOC(=O)C1(C2CCCCC2)CCCCC1
inactive: [1] 1.9% | [2] 1% | [3] -2.4%

O=C(Nc1ccc(N2CCOCC2)cc1)c1ccc(-c2ccccc2[N+](=O)[O-])o1
inactive: [1] -2.6% | [2] -0.9% | [3] -10.4%

O=C(c1ccc(Cl)cc1)C1CCCN(Cc2ccc(Oc3ncccn3)cc2)C1 (centres undefined)
inactive: [1] 2.2% | [2] -1.2% | [3] -3.2%
